From PubChem BioAssay (NCATS)
Inconclusive results are not listed. Calls of active or inactive are those of the source. The call rests on the fitted dose curve; in most records, active means well fitted inhibition curve with a large enough effect; inconclusive means small, poorly fitted or top-dose-only effect; inactive means flat fitted curve, though single readings scatter.

Tests used:
Assay in all cases: qHTS profiling for inhibitors of Plasmodium falciparum proliferation (AID 504749); further: nearly all actives have a fitted effect of over 60% in size
Conditions in all cases: P. falciparum in erythrocytes, SYBR Green DNA, 72 h; series mostly up to 28.7 µM
[1] = test system: AA1029
Procedure, shortened: (§1)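 Three-day growth assay of blood-stage parasites in erythrocytes (0.3% parasitemia, 2.5% hematocrit) at 37 C, 5% CO2, quantified by SYBR Green DNA staining after overnight detergent lysis.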

[2] = test system: ATS95
Procedure, shortened: as §1

[3] = test system: C2A
Procedure, shortened: as §1

[4] = test system: CP211
Procedure, shortened: as §1

[5] = test system: CP217
Procedure, shortened: as §1

[6] = test system: CP250
Procedure, shortened: as §1

[7] = test system: CP252
Procedure, shortened: as §1

[8] = test system: CP256
Procedure, shortened: as §1

[9] = test system: CP260
Procedure, shortened: as §1

[10] = test system: CP265
Procedure, shortened: as §1

[11] = test system: CP269
Procedure, shortened: as §1

[12] = test system: CP297
Procedure, shortened: as §1

[13] = test system: CP329
Procedure, shortened: as §1

[14] = test system: ECU
Procedure, shortened: as §1

[15] = test system: N140
Procedure, shortened: as §1

[16] = test system: P93_24
Procedure, shortened: as §1

[17] = test system: PAD
Procedure, shortened: as §1

[18] = test system: PC15
Procedure, shortened: as §1

[19] = test system: PC26
Procedure, shortened: as §1

[20] = test system: SC27B
Procedure, shortened: as §1

Measured: Potency

C[C@@H](C(=O)O)c1ccc(-c2ccccc2)c(F)c1
inactive: [1] | [2] | [3] | [4] | [5] | [6] | [7] | [8] | [9] | [10] | [11] | [12] | [13] | [14] | [15] | [16] | [17] | [18] | [19] | [20]
